In PubChem BioAssay (NCI):
This is part of a sample that, as a whole, favours compounds with a hit. Of some 83,000 tested, about 20% had one in any assay.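 Single-concentration screen, 48 h exposure, 96-well plates. Endpoint: percent growth. Below 10 = active.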 Values without a mark were called inactive. The source made the active and inactive calls.

How the values were obtained:
Assay in all cases: NCI-60 one-dose screen, 48 h (100 = growth as untreated, 0 = no growth, -100 = all killed)
Conditions in all cases: 10 µM unless noted
DU-145 prostate = system: DU-145 prostate
K-562 leukemia = system: K-562 leukemia
MALME-3M melanoma = system: MALME-3M melanoma
MDA-MB-231 breast = system: MDA-MB-231 breast
RXF 393 renal = system: RXF 393 renal
SF-268 CNS = system: SF-268 CNS
SF-295 CNS = system: SF-295 CNS
SF-539 CNS = system: SF-539 CNS
UACC-257 melanoma = system: UACC-257 melanoma
M14 melanoma = system: M14 melanoma
HCT-15 colon = system: HCT-15 colon
HT29 colon = system: HT29 colon
SNB-75 CNS = system: SNB-75 CNS
SNB-19 CNS = system: SNB-19 CNS
U251 CNS = system: U251 CNS
PC-3 prostate = system: PC-3 prostate
SK-MEL-5 melanoma = system: SK-MEL-5 melanoma
UACC-62 melanoma = system: UACC-62 melanoma
LOX IMVI melanoma = system: LOX IMVI melanoma
SK-MEL-28 melanoma = system: SK-MEL-28 melanoma

| Structure (SMILES) | growth (DU-145 prostate) | growth (K-562 leukemia) | growth (MALME-3M melanoma) | growth (MDA-MB-231 breast) | growth (RXF 393 renal) | growth (SF-268 CNS) | growth (SF-295 CNS) | growth (SF-539 CNS) | growth (UACC-257 melanoma) | growth (M14 melanoma) | growth (HCT-15 colon) | growth (HT29 colon) | growth (SNB-75 CNS) | growth (SNB-19 CNS) | growth (U251 CNS) | growth (PC-3 prostate) | growth (SK-MEL-5 melanoma) | growth (UACC-62 melanoma) | growth (LOX IMVI melanoma) | growth (SK-MEL-28 melanoma) |
| --- | --- | --- | --- | --- | --- | --- | --- | --- | --- | --- | --- | --- | --- | --- | --- | --- | --- | --- | --- | --- |
| C=C(C)[C@@H]1CC[C@]2(C)[C@H](CC=C3[C@@H]4CC(C)(C)CC[C@]4(CO)CC[C@]32C)[C@@]1(C)CCCN | 44% | -47.7% (active) | -45.7% (active) | 27% | 31.6% | 67.6% | 90.6% | -61.5% (active) | -85.2% (active) | -65.5% (active) | -71.6% (active) | -52.8% (active) | 39.7% | 79.5% | -86.8% (active) | 21.3% | 55.4% | 98.8% | -97.2% (active) | -88.4% (active) |
| Nc1c(C(=O)Nc2cccc(Cl)c2)sc2nc3c(cc12)CCCC3 | 104% | 48.3% | 102% | 93.3% | 103% | 102% | 91.6% | 86.9% | 79.1% | 78.6% | 78.8% | 68.2% | 101% | 92.2% | 89.3% | 80.2% | 88.2% | 70.2% | 93% | 91.1% |
| CC1=CCC(OC(=O)C(C)(C)CC(O)(C(C)O)C(O)C2(C)C=CC(Cc3ccc(C(C)C)cc3)(C(C)C)CC2)(C(C)C)CC1 (stereo not given) | 107% | 9.06% (active) | 92.2% | 95.9% | 97.8% | 98.5% | 97.1% | 93.3% | 98.7% | 96.1% | 101% | 103% | 72.5% | 98.2% | 96.7% | 96.8% | 99.6% | 86.3% | -50.6% (active) | 100% |
| Fc1ccc(Cn2cc(CSc3nc4ccccc4o3)nn2)cc1 | 108% | 95.3% | 107% | 97.1% | 105% | 95.4% | 97% | 100% | 105% | 97% | 104% | 99.8% | 92.2% | 92.5% | 105% | 98.3% | 110% | 84.3% | 107% | 98.9% |
| CCOC(=O)c1c(C)nc2c(c1N)CC(=O)N2Cc1ccc(OC)cc1 | 47.4% | 99.8% | 33.6% | 19.6% | 37.7% | 4.12% (active) | 28.5% | 26.4% | 49.4% | 86.8% | 55.6% | 38.4% | -5.39% (active) | 4.6% (active) | 4.05% (active) | 43% | 53.7% | 25.7% | 75.9% | 55% |
| O=C(Nc1ncccc1OCc1ccccc1)NC1CCCCCC1 | 92% | 70.6% | 90.2% | 90.1% | 106% | 92.3% | 85.4% | 98.2% | 105% | 95.3% | 80.7% | 74.6% | 97.7% | 97.9% | 96.2% | 48.1% | 69.1% | 71.6% | 90.6% | 93.6% |
| COc1cc2c(cc1OCCCCN1CCN(C(=S)SCCC(C#N)(c3ccccc3)c3ccccc3)CC1)N=C[C@@H]1CCCN1C2=O | -96.7% (active) | -34.3% (active) | -79.4% (active) | -23.7% (active) | -83.7% (active) | -69.9% (active) | -8.56% (active) | -91.3% (active) | -11.1% (active) | -29.5% (active) | -55.5% (active) | -65.6% (active) | -82.3% (active) | -14.5% (active) | -81.9% (active) | -16.1% (active) | -98.3% (active) | -22.7% (active) | -83.2% (active) | -70.2% (active) |
| COc1cccc(Nc2ncnc3cc(NC(=O)CCl)ccc23)c1 | -74% (active) | -9.78% (active) | -85.3% (active) | -69.4% (active) | -90.2% (active) | -57.5% (active) | -19% (active) | -89.1% (active) | 14% | -78.4% (active) | -43.2% (active) | -79.5% (active) | -79.9% (active) | -38.6% (active) | -99.2% (active) | -80.3% (active) | -85.8% (active) | -67.5% (active) | -74.6% (active) | -33.7% (active) |
| O=C(Cc1ccccc1)Nc1cccc(N=Cc2ccccc2O)c1 | 93.1% | 98.7% | 106% | 114% | 111% | 84% | 100% | 101% | 105% | 107% | 102% | 113% | 73.8% | 99.2% | 94.3% | 93.4% | 106% | 101% | 100% | 111% |
| CCN1C2CCC1/C(=C\c1ccc(F)cc1)C(=O)/C2=C/c1ccc(F)cc1 | 9.04% (active) | 20.5% | 55.7% | 62.5% | 57.9% | 38.4% | 36.3% | 51.8% | 50.8% | 35.9% | 30.4% | 23.7% | 40.6% | 51% | 21.2% | 38.5% | 48.2% | 35.7% | 19.7% | 72.5% |
| Cc1ccc(-c2nc(/C=C3/C(=O)Nc4ccc(F)cc43)c3ccccn23)cc1 | -23.1% (active) | 93.7% | 75.8% | 91% | 63.5% | 75.6% | 76% | 82.3% | 95.5% | 98.8% | -3.43% (active) | 17.2% | 92.2% | 95% | 64.3% | 68.1% | 86.7% | 74.7% | 63.8% | 103% |
| Cc1ccc(C2CC(c3nc(-c4ccc(Cl)cc4)oc3C)=NN2C(=O)c2ccncc2)cc1 (stereo not given) | 93.1% | 84.2% | 90.9% | 71.6% | 74.8% | 81.6% | 87.9% | 89.5% | 97.1% | 93.8% | 83.7% | 86.9% | 82.1% | 77.2% | 87.7% | 73.2% | 92.4% | 72.3% | 86% | 92.4% |
| Nc1[nH]c(=S)nc2oc(-c3ccccc3)c(-c3ccccc3)c12 | 106% | 95.2% | 108% | 103% | 93% | 95.9% | 96.1% | 98.6% | 102% | 106% | 97.3% | 101% | 90.3% | 98% | 103% | 97.4% | 102% | 91.5% | 98% | 101% |
| CCOc1c(OC)cc2c(c1O)C(=O)N[C@@H]1[C@@H](O)[C@@H](O)[C@H](O)C[C@@H]21 | 109% | 91.2% | 102% | 106% | 109% | 102% | 102% | 97.7% | 100% | 105% | 102% | 100% | 93.5% | 99% | 96.7% | 100% | 101% | 93.1% | 98.1% | 105% |
| CCOc1cccc(/C=N/NC(=O)c2cccc(Nc3ccnc(C(F)(F)F)c3)c2)c1O | 19.2% | 28.7% | 30.9% | 45% | 47.4% | 26.7% | 30.3% | 14.8% | 37.3% | -6.87% (active) | 28.8% | 53.2% | 36.4% | 35.1% | 37% | 59.1% | 34.7% | 0.213% (active) | 11.8% | 34.6% |
| CO[C@H]1CC(=O)n2c3ccccc3c3c4c(c5c6ccccc6n1c5c32)C(=O)NC4=O | 42.3% | 76.3% | 50.2% | 71.4% | 62.4% | 68.9% | 11.3% | 57% | 73.5% | 62.2% | 62.4% | 26.3% | 4.5% (active) | 98.4% | 46.8% | 54.6% | 60.7% | 44.9% | 63.8% | 39.9% |
